An excerpt weighted towards active compounds, which were near 1.6% of everything screened.
KCNQ2 inh – rat KCNQ2 potassium channel inhibitors, primary screen, cell-based, CHO-K1, FluxOR thallium flux, B-score. B-score at 10 µM. hit rate 1.1% among 310,000. 20 min; hits give low values. Potassium voltage-gated channel subfamily KQT member 2 (Rattus norvegicus), O88943;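 active = fluorescence ratio B-score at most minus 3 library SDs, with starting brightness B-score within 2 library SDs, cut at about -5.5 in these data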
Target sequence (O88943 whole entry, looked up): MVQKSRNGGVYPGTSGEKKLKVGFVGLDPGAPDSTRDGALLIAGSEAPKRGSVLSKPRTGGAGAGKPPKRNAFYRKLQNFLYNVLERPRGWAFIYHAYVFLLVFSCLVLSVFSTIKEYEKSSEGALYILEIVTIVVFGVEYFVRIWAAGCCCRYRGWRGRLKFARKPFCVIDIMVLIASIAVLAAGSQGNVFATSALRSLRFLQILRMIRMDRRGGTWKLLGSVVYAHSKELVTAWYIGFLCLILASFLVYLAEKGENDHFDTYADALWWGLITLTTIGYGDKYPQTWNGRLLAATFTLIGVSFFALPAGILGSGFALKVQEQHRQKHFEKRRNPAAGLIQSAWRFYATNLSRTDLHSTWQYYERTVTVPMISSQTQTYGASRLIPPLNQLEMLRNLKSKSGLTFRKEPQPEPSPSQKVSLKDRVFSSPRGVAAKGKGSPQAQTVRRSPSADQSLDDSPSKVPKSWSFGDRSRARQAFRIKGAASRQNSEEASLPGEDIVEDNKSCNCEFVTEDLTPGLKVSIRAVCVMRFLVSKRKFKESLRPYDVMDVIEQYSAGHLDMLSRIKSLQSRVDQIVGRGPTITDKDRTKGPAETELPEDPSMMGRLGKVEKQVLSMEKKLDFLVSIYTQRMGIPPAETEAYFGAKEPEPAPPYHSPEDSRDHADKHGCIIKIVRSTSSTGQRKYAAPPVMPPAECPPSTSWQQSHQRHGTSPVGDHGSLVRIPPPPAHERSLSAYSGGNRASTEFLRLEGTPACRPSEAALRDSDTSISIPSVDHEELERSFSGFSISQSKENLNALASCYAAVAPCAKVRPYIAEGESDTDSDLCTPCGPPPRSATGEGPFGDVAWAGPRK
KCNQ2 pot – potentiators of rat KCNQ2 potassium channel | Potassium voltage-gated channel subfamily KQT member 2 (Rattus norvegicus), O88943 | CHO-K1 KCNQ2, FluxOR thallium flux fluorescence; hits give high values | B-score at 10 µM | hit rate 0.54% among 310,000 | AID 2239, 2010;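 active = fluorescence ratio B-score at least 3 SD of library B-scores, with initial fluorescence B-score within 3 of them, cut at about 5.3 in these data; same plate scores as AID 2156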;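 note: B-score of peak minus minimum over baseline fluorescence ratio after K+ and Tl+ stimulus; positive B-score means potentiation of KCNQ2 with more thallium influx and brighter signal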
* = called active by the depositor; i = inactive; x = not tested or not shown.

SMILES | KCNQ2 inh | KCNQ2 pot
O=C(NNC(=S)Nc1ccccc1)c1cc(-c2cccnc2)nc2ccccc12 | -6.1* | -6.1
COc1ccc(OC)c(C2CC(c3c(-c4ccccc4)c4cc(Cl)ccc4[nH]c3=O)=NN2S(C)(=O)=O)c1 (centres undefined) | -7* | -7
COc1ccc(CNC(=S)Nc2ccccc2Cl)cc1 | i | 0.11
Cn1[nH]c(CSc2ccc(Cl)cc2)cc1=O | i | 0.09
CC1CN(C(=O)c2ccc(COc3ccc(C(C)C)cc3)o2)CC(C)O1 (centres undefined) | i | x
CCOc1cc(/C=N/Nc2nc(N3CCCC3)nc(N3CCCC3)n2)ccc1O | -8.3* | -8.3
CCOC(=O)c1ccccc1NC(=O)N1CCn2c(C)ccc2C1CC (centres undefined) | -6.2* | -6.2
O=S(=O)(Nc1ccon1)c1ccc(F)c(F)c1 | i | x
CN(C(=O)COC(=O)C(Cc1ccccc1)NC(=O)c1ccccc1)c1ccccc1 (centres undefined) | -5.7* | -5.7
COc1cccc(C(=O)NN=C2CCCC2)c1 | i | x
Cc1ccccc1/C=C1\CCCc2ccccc2C1=O | i | x
Cc1ccc(C)c(N(CC(=O)Nc2ccccc2C(=O)NCc2ccco2)S(=O)(=O)c2ccccc2)c1 | i | x
COC(=O)/C=C/CC(C)OS(N)(=O)=O (centres undefined) | i | x
CCc1nc(SCC(=O)Nc2ccccc2OC)c2c(C)c(C)sc2n1 | -5.8* | -5.8
O=C(NNC(=O)C1CC=CCC1)c1ccccc1Cl (centres undefined) | i | 1.6
CN(C)C(=O)c1ccccc1Sc1ccc(Cl)cc1Cl | i | x
Cc1ccc(-n2nc(C)c3c(C)c(CCC(=O)Nc4ccc(CN5CCCC5)cc4)c(C)nc32)cc1 | -7.9* | -7.9
CNC(=O)C(=O)N/N=C/c1cccnc1 | i | x
Cc1ccc(CSCCNS(=O)(=O)c2ccc([N+](=O)[O-])cc2)cc1 | i | x
CCOC(=O)c1nnn(CC(=O)N2N=C(c3cc(C)ccc3C)CC2c2ccc(OC)cc2)c1C(=O)OCC (centres undefined) | -5.8* | -5.8
Cc1cccc(N2CCN(C(=S)NCCc3ccccc3)CC2)c1C | i | x
COc1ccc(-c2c[n+](CC(=O)c3ccccc3)c3n2CCCCC3)cc1 | i | x
Cc1nc(NC(=O)C2CCCC2)sc1Cc1ccc2c(c1)OCO2 | i | 0.1
CC(C)CCN(C(=O)CNC(=O)c1ccco1)C(C(=O)NC1CCCCC1)c1cccnc1 (centres undefined) | i | 2
c1ccc(Nc2nc(NCC3CCCO3)c3ccccc3n2)cc1 (centres undefined) | i | x
SMILES | KCNQ2 inh | KCNQ2 pot
Cc1cccc(CSc2nnc(-c3cccs3)n2Cc2ccco2)c1 | -6.1* | -6.1
O=S(=O)(c1ccccc1Cl)N1CCCC(c2nc(-c3cccnc3)no2)C1 (centres undefined) | i | 0.89
CCOC(=O)c1cccc(NC(=O)CSc2nnc(COc3ccccc3)n2CC)c1 | i | x
COc1ccc(CS(=O)(=O)c2ncn[nH]2)cc1 | i | x
CC(C)(C)C(=O)[C@H]1[C@H](c2ccccc2)[C@@]2(N=C(c3ccccc3)OC2=O)C2c3ccccc3C=NN21 (some centres undefined) | -6.2* | -6.2
CC(C)(C)c1ccc(CN(Cc2ccccc2)C(c2ccccn2)c2nnnn2C(C)(C)C)cc1 (centres undefined) | -9.4* | -9.4
O=C1C(Cc2c[nH]c3ccccc23)NC(=S)N1C1CCCCC1 (centres undefined) | i | x
O=C(NCc1ccccc1)c1nnc(CS(=O)(=O)c2ccccc2)o1 | i | 0.21
Cc1ccc(C)c(OCC(=O)N2CCc3ccccc3C2)c1 | i | x
C=CCn1c(=S)[nH]c2cc(-c3ccccc3)sc2c1=O | i | 2.8
Cc1ccc(-c2nn(-c3ccccc3)cc2NC(=O)c2ccccc2)cc1 | -5.7* | -5.7
CC1CC(C)CN(C(=O)C(Cc2ccccc2)n2cccc2)C1 (centres undefined) | -6.5* | -6.5
CCCOc1cccc(-c2cc(C(=O)N/N=C/c3cccnc3)c3ccccc3n2)c1 | -5.8* | -5.8
O=C(CSc1ncccn1)NC1CCS(=O)(=O)C1 (centres undefined) | i | 1.1
O=S(=O)(c1ccccc1Cl)N1CCCC1c1nc(-c2cccc(Cl)c2)no1 (centres undefined) | -6.3* | -6.3
O=C(Oc1cccc(F)c1)c1ccc2c(=O)n3c(nc2c1)CCC3 | i | 0.11
CC(C)(C)N(Cc1ccccc1)C(=O)CCc1ccccc1 | -6.6* | -6.6
Cc1ccc(N(C)S(=O)(=O)c2ccc(-c3cnc(C4CC4)o3)cc2)cc1 | -9.5* | -9.5
CC(=N\NC(=O)c1ccc([N+](=O)[O-])cc1)/C(=N/O)C(=O)Nc1ccccc1 | -5.8* | -5.8
O=C(CCNC(=O)c1ccc(Br)cc1)NCC1COc2ccccc2O1 (centres undefined) | i | 0.4
CC12CN3CC(C)(CN(C1)C3c1ccc3c(c1)OCO3)C2O (centres undefined) | i | 0.91
Cc1cccc(N(Cc2ccccc2)C(=O)c2cccc(S(=O)(=O)N3CC(C)OC(C)C3)c2)c1 (centres undefined) | i | x
O=C(O)CC1(CC(=O)Nc2ccc3ccccc3c2)CCCCC1 | i | x
Cc1ccc(OCCCSc2ncccn2)cc1C | i | x
Cc1ccc2c(c1)N(C(=O)CCC(=O)N1CCN(c3cccc(C)c3C)CC1)CCO2 | -5.7* | -5.7
SMILES | KCNQ2 inh | KCNQ2 pot
O=C(Nc1cccc(/C=C/c2ccccn2)c1)c1cc(Cl)ccn1 | i | x
CCN(CC(=O)Nc1c(F)cccc1F)C(=O)c1cc(S(=O)(=O)N2CCOCC2)ccc1N1CCCC1 | i | 1.6
NNc1ccc2c(C(F)(F)F)cc(C(F)(F)F)nc2n1 | i | 0.33
CC(C)(C)OC(=O)CNC(=O)c1[nH]cnc1C(=O)NC(c1ccccc1)c1ccccc1 | i | x
O=C(CSc1ccccc1)Nc1ccc2sccc2c1 | i | 0.74
COc1cc(OC)cc(C(=O)NNc2nc3cc4c(cc3s2)OCO4)c1 | i | 2.1
C/C(CCC(C)C)=N\NC(=S)Nc1cc(S(=O)(=O)N2CCOCC2)ccc1N1CCOCC1 | i | x
N#Cc1c(NCCN)nc(-c2ccco2)c2c1CCCC2 | i | x
COc1cc(OC)c(NC(=O)C2CCN(S(=O)(=O)c3ccc4c(c3)CC(C)N4C(C)=O)CC2)cc1Cl (centres undefined) | i | 0.24
COC(=O)c1cc(NC(=O)c2cccc(C(F)(F)F)c2)c(=O)oc1C/C=N/OCc1cccc(Cl)c1Cl | -7.7* | -7.7
CN1c2ccccc2C(C)(C)C12CC(CCl)=NO2 (centres undefined) | i | 0.63
CCCc1nc(SCC(=O)N2CCC(Cc3ccccc3)CC2)c2c(=O)n(C)c(=O)n(C)c2n1 | i | 23*
CCOc1ccc(Cc2c(Cl)nc(N)nc2Cl)cc1 | i | x
CN1CCN(S(=O)(=O)c2cccc(C(=O)Nc3ccccc3N3CCOCC3)c2)CC1 | i | 0.44
COc1ccc(C2N(C(=O)CN3CCCC3)CCCN2S(=O)(=O)c2ccccc2)cc1 (centres undefined) | i | x
O=C(c1cccc(C(F)(F)F)c1)C1CCCN(C(=O)c2cc(C3CC3)[nH]n2)C1 (centres undefined) | i | x
